In PubChem BioAssay (NCI) one finds growth inhibition data, which are given here for 9 molecules.

This is part of a sample that, as a whole, favours compounds with a hit. Of some 79,000 tested, about 15% had one in any assay. A number with no mark means an inactive call. Active and inactive are the calls of the source. Rule as the data show it: active = growth inhibition above about 70%; inactive = the rest.

A short description of assay [1]: NCI Yeast Anticancer Drug Screen. Data for the rad50 strain (AID 155).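 Also: 0% = growth of vehicle-only cultures of the same strain.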 Conditions: S. cerevisiae rad50 strain growth inhibition, active compounds read high. The essentials: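 Cells are treated with compound, grown, and their growth is then scored against vehicle-only cultures of the same repair-deficient yeast strain.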
Assay [2] in a line: NCI Yeast Anticancer Drug Screen. Data for the mec2-1 strain (AID 157). Conditions: S. cerevisiae mec2-1 strain, active compounds read high. The essentials: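 Using mec2-1 yeast: add compound, measure growth, express inhibition versus vehicle-treated cultures.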
Assay [3] is described as follows: NCI Yeast Anticancer Drug Screen. Data for the sgs1 mgt1 strain (AID 161).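 Also: 0% = growth of cultures given vehicle only.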 Conditions: S. cerevisiae sgs1 mgt1 strain, active compounds read high. In short, it runs like this: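 Yeast cells carrying a defined DNA-repair defect were exposed to test compounds. Growth inhibition was measured relative to vehicle-treated controls.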
Assay [4] in a line: NCI Yeast Anticancer Drug Screen. Data for the cln2 rad14 strain (AID 165).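 Also: 0% = growth equal to vehicle treated cultures.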 Conditions: S. cerevisiae cln2 rad14 strain, active compounds read high. In short, it runs like this:
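Yeast strain cln2 rad14, bearing defects in cell cycle control and DNA repair, serves as the test system; values reflect growth inhibition compared with vehicle.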

A short description of assay [5]: NCI Yeast Anticancer Drug Screen. Data for the bub3 strain (AID 167). Conditions: S. cerevisiae bub3 mutant strain, active compounds read high. The essentials:
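Part of a panel of yeast mutants defective in DNA damage repair or cell cycle regulation. Each strain is grown with compound, and inhibition is calculated relative to solvent-treated cultures.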

Assay [6] can be described thus: NCI Yeast Anticancer Drug Screen. Data for the mlh1 rad18 strain (AID 175). Conditions: S. cerevisiae mlh1 rad18 strain growth inhibition, active compounds read high. In short, it runs like this: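 Steps: expose repair-defective yeast to compound; measure growth; express inhibition against vehicle-treated controls.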
The mark [7] stands for this setting: at 5.0 µM (retest, dose inferred, filed as 0.5).
Setting [8] is: at 50.0 µM (retest, dose inferred, filed as 5.0).

Take `CC(=O)Nc1ccc2c(ccc3cccc[n+]32)c1`: the growth inhibition in assay [1] (setting [7]) is -2%; in assay [1] (setting [8]) it was 0%; in assay [1] (at 50.0 µM), 96.7% (active); in assay [2] (setting [7]), -10%; in assay [2] (setting [8]), -6%; in assay [2] (at 50.0 µM), 97.2% (active). Besides, the growth inhibition in assay [3] (setting [7]) is 1%; in assay [3] (setting [8]), 10%; in assay [3] (at 50.0 µM), 95.8% (active); in assay [4] (setting [7]), -2%; in assay [4] (setting [8]) it was -6%; in assay [4] (at 50.0 µM) it was 95.2% (active). Besides, the growth inhibition is -7% in assay [5] (setting [7]); -13% in assay [5] (setting [8]); 96.5% (active) in assay [5] (at 50.0 µM); -1% in assay [6] (setting [7]); -3% in assay [6] (setting [8]); 96.3% (active) in assay [6] (at 50.0 µM).
On to `OC(COc1ccc(Cl)cc1)CN1CCN(c2cccc(Cl)c2)CC1` (configuration not stated), for which the growth inhibition in assay [1] (setting [7]) is 20%; in assay [1] (setting [8]) it was 99% (active); in assay [1] (at 50.0 µM), 95.8% (active); in assay [2] (setting [7]), 37%; in assay [2] (setting [8]), 100% (active); in assay [2] (at 50.0 µM), 93.9% (active). Moreover, the growth inhibition was 80% (active) in assay [3] (setting [7]); 100% (active) in assay [3] (setting [8]); 98.5% (active) in assay [3] (at 50.0 µM); 20% in assay [4] (setting [7]); 99% (active) in assay [4] (setting [8]); 85.8% (active) in assay [4] (at 50.0 µM). Besides, the growth inhibition in assay [5] (setting [7]) is 25%; in assay [5] (setting [8]), 98% (active); in assay [5] (at 50.0 µM), 95.5% (active); in assay [6] (setting [7]), 62%; in assay [6] (setting [8]), 99% (active); in assay [6] (at 50.0 µM) it was 96.3% (active).
Consider `c1ccc2c(c1)Cc1cc3ccccc3nc1-2`, for which the growth inhibition in assay [1] (setting [7]) was 13%; in assay [1] (setting [8]), 97% (active); in assay [1] (at 50.0 µM), 96.5% (active); in assay [2] (setting [7]), 18%; in assay [2] (setting [8]), 97% (active); in assay [2] (at 50.0 µM), 86.5% (active). The growth inhibition in assay [3] (setting [7]) is 13%; in assay [3] (setting [8]) it was 98% (active); in assay [3] (at 50.0 µM) it was 87.1% (active); in assay [4] (setting [7]), -9%; in assay [4] (setting [8]), 90% (active); in assay [4] (at 50.0 µM) it was 92% (active). Moreover, the growth inhibition in assay [5] (setting [7]) is 10%; in assay [5] (setting [8]) it was 94% (active); in assay [5] (at 50.0 µM), 89.7% (active); in assay [6] (setting [7]), 28%; in assay [6] (setting [8]), 99% (active); in assay [6] (at 50.0 µM) it was 97.2% (active).
Take `Cc1ccccc1NCc1ccccc1Cl`: the growth inhibition in assay [1] (setting [7]) was -141%; in assay [1] (setting [8]) it was 98% (active); in assay [1] (at 50.0 µM), 99% (active); in assay [2] (setting [7]), -55%; in assay [2] (setting [8]), 99% (active); in assay [2] (at 50.0 µM) it was 99.5% (active). The growth inhibition in assay [3] (setting [7]) is -66%; in assay [3] (setting [8]), 99% (active); in assay [3] (at 50.0 µM), 98.5% (active); in assay [4] (setting [7]) it was -83%; in assay [4] (setting [8]), 99% (active); in assay [4] (at 50.0 µM), 99% (active). The growth inhibition in assay [5] (setting [7]) is -65%; in assay [5] (setting [8]), 99% (active); in assay [5] (at 50.0 µM) it was 99.5% (active); in assay [6] (setting [7]), -105%; in assay [6] (setting [8]) it was 98% (active); in assay [6] (at 50.0 µM), 96.7% (active).
Turning to `Cc1ccc2c(c1)C1(SCC(=O)N1c1ccc(Cl)cc1)C(=O)N2` (configuration not stated), the growth inhibition is 1% in assay [1] (setting [7]); 57% in assay [1] (setting [8]); 48.6% in assay [1] (at 50.0 µM); 6% in assay [2] (setting [7]); 36% in assay [2] (setting [8]); 16.4% in assay [2] (at 50.0 µM). Moreover, the growth inhibition in assay [3] (setting [7]) was 5%; in assay [3] (setting [8]), 62%; in assay [3] (at 50.0 µM), 77.8% (active); in assay [4] (setting [7]), -1%; in assay [4] (setting [8]) it was 28%; in assay [4] (at 50.0 µM), 20.8%. For the same molecule, the growth inhibition in assay [5] (setting [7]) is 4%; in assay [5] (setting [8]) it was 74% (active); in assay [5] (at 50.0 µM) it was 64.9%; in assay [6] (setting [7]), -5%; in assay [6] (setting [8]), 69%; in assay [6] (at 50.0 µM), 67.9%.
As to `COC(=O)/C(=C\c1cn(C(C)=O)c2ccccc12)P(=O)(OC)OC`, the growth inhibition in assay [1] (setting [7]) is 9%; in assay [1] (setting [8]) it was 21%; in assay [1] (at 50.0 µM), 41.8%; in assay [2] (setting [7]) it was 5%; in assay [2] (setting [8]) it was 70% (active); in assay [2] (at 50.0 µM), 62.6%. For the same molecule, the growth inhibition in assay [3] (setting [7]) is 2%; in assay [3] (setting [8]), 51%; in assay [3] (at 50.0 µM), 70.8% (active); in assay [4] (setting [7]) it was 31%; in assay [4] (setting [8]) it was 38%; in assay [4] (at 50.0 µM), 63.9%. Moreover, the growth inhibition in assay [5] (setting [7]) was -24%; in assay [5] (setting [8]), 73% (active); in assay [5] (at 50.0 µM), 78.5% (active); in assay [6] (setting [7]), 16%; in assay [6] (setting [8]) it was 69%; in assay [6] (at 50.0 µM), 75.8% (active).
For `Cc1ccc(SC2=C(N(C)C)C(=O)c3ccccc3C2=O)cc1`, the growth inhibition is 3% in assay [1] (setting [7]); 90% (active) in assay [1] (setting [8]); 96% (active) in assay [1] (at 50.0 µM); -13% in assay [2] (setting [7]); 94% (active) in assay [2] (setting [8]); 14.1% in assay [2] (at 50.0 µM). Also, the growth inhibition in assay [3] (setting [7]) is -1%; in assay [3] (setting [8]), 91% (active); in assay [3] (at 50.0 µM), 77.3% (active); in assay [4] (setting [7]), 42%; in assay [4] (setting [8]) it was 94% (active); in assay [4] (at 50.0 µM) it was 58.1%. Besides, the growth inhibition in assay [5] (setting [7]) is 4%; in assay [5] (setting [8]), 90% (active); in assay [5] (at 50.0 µM) it was 95.2% (active); in assay [6] (setting [7]), -3%; in assay [6] (setting [8]) it was 89% (active); in assay [6] (at 50.0 µM), 89.7% (active).
For the molecule `COc1ccc(CN2C(=O)C(Cl)=C(Cl)C2=O)c(OC)c1`, the growth inhibition was -1% in assay [1] (setting [7]); 50% in assay [1] (setting [8]); 99.5% (active) in assay [1] (at 50.0 µM); 4% in assay [2] (setting [7]); 59% in assay [2] (setting [8]); 99.7% (active) in assay [2] (at 50.0 µM). Moreover, the growth inhibition in assay [3] (setting [7]) was -2%; in assay [3] (setting [8]) it was 73% (active); in assay [3] (at 50.0 µM), 99.6% (active); in assay [4] (setting [7]), -4%; in assay [4] (setting [8]), 27%; in assay [4] (at 50.0 µM) it was 99% (active). Besides, the growth inhibition in assay [5] (setting [7]) is -2%; in assay [5] (setting [8]), 68%; in assay [5] (at 50.0 µM), 99.5% (active); in assay [6] (setting [7]), -2%; in assay [6] (setting [8]) it was 44%; in assay [6] (at 50.0 µM), 99.5% (active).
For `O=C1C(Br)=C(Br)C(=O)c2ccccc21`, the growth inhibition is 100% (active) in assay [1] (setting [7]); 95% (active) in assay [1] (setting [8]); 92.5% (active) in assay [1] (at 50.0 µM); 100% (active) in assay [2] (setting [7]); 96% (active) in assay [2] (setting [8]); 94.2% (active) in assay [2] (at 50.0 µM). Besides, the growth inhibition in assay [3] (setting [7]) is 100% (active); in assay [3] (setting [8]), 95% (active); in assay [3] (at 50.0 µM), 94.5% (active); in assay [4] (setting [7]), 100% (active); in assay [4] (setting [8]) it was 95% (active); in assay [4] (at 50.0 µM) it was 90.9% (active). In addition, the growth inhibition was 100% (active) in assay [5] (setting [7]); 98% (active) in assay [5] (setting [8]); 96.7% (active) in assay [5] (at 50.0 µM); 99% (active) in assay [6] (setting [7]); 91% (active) in assay [6] (setting [8]); 89.9% (active) in assay [6] (at 50.0 µM).
